Paper PMC4336329 (PLoS ONE, 2015)
About 14,000 (4.5%) of roughly 310,000 compounds showed an effect of 50% or more. Effects have a minus sign here. This is one part of a sample in which strong results are shown more often than they occur.

target: human ether-à-go-go-related gene (hERG) potassium channel (human, UniProt Q12809); assay: primary screen, population patch clamp on CHO cells stably expressing hERG; higher = less effect of the substance
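Further: peak tail current of the secondary pulse compared with the same well before compound.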

Sequence of human ether-à-go-go-related gene (hERG) potassium channel (Q12809 whole entry, looked up): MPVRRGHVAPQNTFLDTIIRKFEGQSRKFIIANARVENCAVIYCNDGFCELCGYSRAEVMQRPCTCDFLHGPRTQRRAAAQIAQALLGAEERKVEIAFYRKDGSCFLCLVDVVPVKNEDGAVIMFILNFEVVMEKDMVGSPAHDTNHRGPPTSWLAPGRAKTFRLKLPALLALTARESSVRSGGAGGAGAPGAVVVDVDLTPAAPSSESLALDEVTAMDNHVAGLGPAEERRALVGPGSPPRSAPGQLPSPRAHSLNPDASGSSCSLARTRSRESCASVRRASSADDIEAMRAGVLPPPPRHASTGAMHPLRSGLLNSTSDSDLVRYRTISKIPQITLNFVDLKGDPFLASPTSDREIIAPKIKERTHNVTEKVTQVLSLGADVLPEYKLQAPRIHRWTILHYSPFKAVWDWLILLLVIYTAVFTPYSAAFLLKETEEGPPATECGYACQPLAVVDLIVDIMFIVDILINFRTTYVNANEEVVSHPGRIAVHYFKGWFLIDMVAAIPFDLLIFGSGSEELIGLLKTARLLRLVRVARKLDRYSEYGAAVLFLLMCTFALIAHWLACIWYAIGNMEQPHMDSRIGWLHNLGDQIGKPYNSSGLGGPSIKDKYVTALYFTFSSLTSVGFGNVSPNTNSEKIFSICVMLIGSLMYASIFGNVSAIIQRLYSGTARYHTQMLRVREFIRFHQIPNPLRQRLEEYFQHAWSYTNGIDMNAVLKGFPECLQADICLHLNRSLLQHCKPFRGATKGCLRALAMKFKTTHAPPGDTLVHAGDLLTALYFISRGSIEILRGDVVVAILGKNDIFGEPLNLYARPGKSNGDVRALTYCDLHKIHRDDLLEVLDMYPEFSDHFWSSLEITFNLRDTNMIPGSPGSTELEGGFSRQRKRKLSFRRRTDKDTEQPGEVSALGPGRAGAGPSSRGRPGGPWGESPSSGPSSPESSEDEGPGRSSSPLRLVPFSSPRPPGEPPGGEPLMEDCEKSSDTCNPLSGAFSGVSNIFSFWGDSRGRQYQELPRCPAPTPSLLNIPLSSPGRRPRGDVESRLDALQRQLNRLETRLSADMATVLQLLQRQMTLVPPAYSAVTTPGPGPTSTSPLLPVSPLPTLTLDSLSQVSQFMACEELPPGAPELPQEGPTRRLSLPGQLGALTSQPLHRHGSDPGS

Structure (SMILES)	hERG current change (%, negative = inhibition) at 10uM
CCOC(=O)c1sc(NC(=O)c2ccc3nc[nH]c3c2)nc1C	8.25%
Cc1c(Cc2ccccc2)c(NCCN(C)C)n2c(nc3ccccc32)c1C#N	-32.4%
N=c1c(C(=O)NC2CCCCC2)cc2c(=O)n3ccccc3nc2n1CCc1ccccc1	-81.1%
O=C(c1cc(-c2ccc(Br)cc2)n[nH]1)N1CCN(C(=O)c2ccccc2Br)CC1	-32.4%
Cc1cc(N2CCN(c3ccccc3)CC2)n2ncnc2n1	-31.2%
Cn1ncc(Cl)c1C(=O)N1CCN(c2cccc(Cl)c2)CC1	-8.7%
O=C(NCCN1CCOCC1)c1sc2ccccc2c1Cl	-6.21%
CCc1c(C)c(C#N)c2nc3ccccc3n2c1NCc1ccco1	-35.4%
Cc1ccc(NCc2nnc(SCC(=O)N3CCCCC3)n2CC2CCCO2)c(C)c1 (stereo not shown)	-5.62%
CCCOc1cccc(C(=O)Nc2ccc3c(c2)OCCO3)c1	0.786%
O=S(=O)(NCC(c1cccnc1)N1CCc2ccccc2C1)c1ccccc1 (stereo not shown)	10.3%
COc1ccc(C(=O)NC2CCN(C(=S)NCc3ccco3)CC2)cc1	-29.6%
C=CCOc1ccccc1CN1CCC(Oc2ccc(C(=O)N3CCCC3)cc2)CC1	-41.8%
COc1ccc(CCN2CC(C(=O)NCc3ccccc3)CCC2=O)cc1 (stereo not shown)	-8.79%
O=c1cc(CN2CCN(Cc3ccc(F)cc3)C(CCO)C2)[nH]c2ccccc12 (stereo not shown)	-61.2%
N#Cc1sc2nc3c(c(-c4ccco4)c2c1N)CCCC3	-3.21%
CN(C)S(=O)(=O)c1ccc(N2CCCC2)c(C(=O)Nc2ccc(Br)cc2F)c1	3.03%
Cc1nn(-c2ccccc2)c(Cl)c1/C=N\NC(=O)c1cnccn1	-5%
Cl.OC(CNC1CCCC1)COc1ccc(-c2ccccc2)cc1 (stereo not shown)	-51.8%
CCOC(=O)N1CCC(NC(=O)CC(NS(=O)(=O)c2ccc(Cl)cc2)c2ccco2)CC1 (stereo not shown)	-53%
CC(C)CCNC(=O)C1CCC(=O)N1CCc1ccccc1 (stereo not shown)	9.14%
CNC(=O)C(C)N1c2cccc3cccc(c23)S1(=O)=O (stereo not shown)	22.3%
O=C(Cn1nc(C(F)F)cc1C(F)F)N/N=C/c1ccc2c(c1)OCO2	24.7%
O=C(CN1C(=O)NC2(CCc3ccccc32)C1=O)Nc1cc(C(F)(F)F)ccc1N1CCOCC1 (stereo not shown)	-5.15%
C/C(=N\NC(=O)c1ccc(CSc2nncn2C)cc1)c1ccc(C#N)cc1	-26%
Cc1ccccc1Nc1cc(C(=O)NCc2ccco2)c2ccccc2n1	20.3%
COc1ccc(N2CCN(CC(=O)NC(=O)NCc3ccccc3)CC2)cc1	10.4%

Structure (SMILES)	hERG current change (%, negative = inhibition) at 10uM
CN(C)C1(CNC(=O)CC(NC(=O)c2ccccc2Cl)c2ccccc2)CCCCC1 (stereo not shown)	-31.3%
Cc1c(N2C(=O)CS/C2=N\N=C\c2ccc(Cl)cc2)c(=O)n(-c2ccccc2)n1C	-32.2%
CCn1ncc(CN2CCC(Oc3cc(C(=O)NC4CC4)ccc3OC)CC2)c1C	-21.5%
CCN1CCN(S(=O)(=O)c2ccc3c(c2)NC(=O)CS3)CC1	19.9%
Cc1ccc(NC(=O)CSc2nnc(-c3cccs3)n2Cc2ccco2)cc1	-61.6%
COc1cc(NC(=O)COC(=O)CCCC2=NS(=O)(=O)c3ccccc3N2)cc(OC)c1	14.4%
OCCC#Cc1ccc(CN2CCN(Cc3ccccc3)C(CCO)C2)cc1 (stereo not shown)	-15%
CCC(=O)Nc1ccc(NC(=S)NC(=O)c2cc3ccccc3o2)cc1	7.15%
COC(=O)Oc1ccc(/C=C/C(=O)OC(C)C)cc1OC(=O)OC	1.69%
CN(CC(=O)NCc1ccncc1)S(=O)(=O)c1ccc(F)cc1	-0.77%
CC(OC(=O)CCCOc1ccccc1)C(=O)NC(N)=O (stereo not shown)	9%
CCc1ccc2[nH]c(=O)c(CN(Cc3ccccc3OC)Cc3nnnn3Cc3ccco3)cc2c1	-14.3%
C/C(=N/NC(=O)CN1CCN(S(=O)(=O)c2ccc(Br)cc2)CC1)c1ccco1	-68.9%
CCCOc1ccc(-c2c(C(=O)N/N=C(\C)c3ccco3)nnn2-c2nonc2N)cc1	22.5%
Cc1ccccc1NC(=O)CN(C)S(=O)(=O)c1ccc(-c2ccc(=O)[nH]n2)s1	-78.6%
CC(C)CCN(Cc1ccco1)S(=O)(=O)c1ccc(-c2ccc(=O)[nH]n2)s1	-0.664%
COc1cccc(NC(=O)N2CCOCC2)c1	-14.8%
O=C(Nc1ccccc1C(=O)Nc1ccccn1)c1cccc([N+](=O)[O-])c1	-58.2%
O=C(O)CCn1c2c(c3ccccc31)CCCC2	25.3%
N#CC(=C1SC=CS1)c1nc(-c2ccccc2)cs1	9.47%
Cc1ccc(NC(=O)CSc2nnc(C(F)(F)F)n2C)cc1[N+](=O)[O-]	-73.6%
O=C(Nc1cccnc1Oc1ccc(Cl)cc1)c1cccc2ccccc12	3.61%
Cc1ccc(C(=O)Nc2cccc(C(F)(F)F)c2)cc1Nc1cnccn1	-38.4%
CCOc1ccc(C(C(=O)NC(C)(C)C)N(CCOC)C(=O)CCC(=O)Nc2ccccn2)cc1 (stereo not shown)	-5.95%
CC1C(c2ccccc2)C(C#N)(C#N)C2(C#N)C(=O)NC1(N)C2C (stereo not shown)	-3.25%
COc1cc(C(=O)OCC(=O)Nc2ccc(SC(F)F)cc2)cc(OC)c1OC	-55.7%
CCOC(=O)N1CCN(C(=O)C2CCN(Cc3nc(-c4ccccc4C)oc3C)CC2)CC1	-58.3%

Structure (SMILES)	hERG current change (%, negative = inhibition) at 10uM
O=S(=O)(c1ccc(-c2csc(=Nc3ccccc3)n2CCCN2CCOCC2)cc1)N1CCOCC1	-40.9%
Cc1cnc(C(=O)OCC(=O)Nc2c(Cl)cc(Cl)cc2Cl)cn1	12.7%
Cc1nn(CCO)c2nc(-c3cccs3)cc(C(F)(F)F)c12	2.32%
CCCC(=O)Nc1ccc(N2CCCCC2)cc1	-8.42%
CCCCN(CC(=O)NCc1ccc(F)cc1)C(=O)c1ccco1	8.72%
CC1CCN(c2ccc3nnc(CCC(=O)Nc4ccc(F)cc4)n3n2)CC1	-39.6%
CCN(C(=O)COc1ccc(C(=O)c2ccccc2)cc1)c1ccccc1	-18.9%
CCN1CCN(S(=O)(=O)c2ccc(Cl)c(C(=O)Nc3ccc(OC(F)F)cc3)c2)CC1	-70.4%
O=C(C1CCCN(c2ncnc3c2nc2n3CCCCC2)C1)N1CCCCC1 (stereo not shown)	-18.2%
CC#CC(=O)N1CCC(CO)(CCc2ccccc2)CC1	1.33%
Cc1ccc(Nc2c([N+](=O)[O-])cc(C(=O)N3CC(=O)Nc4ccccc43)cc2[N+](=O)[O-])c(C)c1	15.2%
CC(=O)NN1C(=O)/C(=C/c2ccc(Br)o2)SC1=S	2.1%
Cc1csc(NC(=O)CSc2nnc(-c3ccoc3C)o2)n1	4.99%
COc1ccc(C(=O)N2CCN(c3ncccn3)CC2)cc1[N+](=O)[O-]	-2.35%
Cc1cc(NCCc2ccccc2F)n2ncnc2n1	-1.21%
COC(=O)n1ccc(C(=O)Nc2ccccc2F)n1	-8.09%
CCc1ccc(-c2nc(CSCC(=O)N3CCN(c4ncccn4)CC3)c(C)o2)cc1	-23.6%
COc1ccc(OC)c(S(=O)(=O)Oc2ccc(N)c3ccccc23)c1	7.83%
C=CCNC(=S)NNc1nc(Nc2ccccc2)nc(N2CCCCC2)n1	10.3%
Cc1ccc(NC(=O)CNC2CCCCC2)cc1Cl	6.64%
Cc1ccc(/C=C/C(=O)N2CCCC(C)C2)cc1 (stereo not shown)	-8.25%
CC1(C)CC(=O)C=C(N2CCNCC2)C1	14.9%
COc1ccc(CN2CCCC(CO)(Cc3ccc(F)cc3)C2)cc1C (stereo not shown)	-47.7%
CCN(CC)CCn1c(SCC(=O)NCc2ccccc2)nc2c(sc3ccccc32)c1=O	-29.3%
CCCCOc1ccc(C(O)(CCN2CCOCC2)c2ccccc2)cc1.Cl (stereo not shown)	-21.7%
